WRN inhibitor = blocks human WRN helicase; Potency, µM (top dose mostly 114 µM), without a hit: top-dose activity change, negative = inhibition, actives largely listed as inhibitors; Q14191; WRN helicase unwinding, fluorescent forked duplex, kinetic; 360,000 compounds, 0.46% hits; AID 651768; also: % is scaled to controls: 0 for no effect and ±100 for the full control effect; nearly all actives have a fitted effect of over 55% in size
Target sequence (Q14191 whole entry, looked up): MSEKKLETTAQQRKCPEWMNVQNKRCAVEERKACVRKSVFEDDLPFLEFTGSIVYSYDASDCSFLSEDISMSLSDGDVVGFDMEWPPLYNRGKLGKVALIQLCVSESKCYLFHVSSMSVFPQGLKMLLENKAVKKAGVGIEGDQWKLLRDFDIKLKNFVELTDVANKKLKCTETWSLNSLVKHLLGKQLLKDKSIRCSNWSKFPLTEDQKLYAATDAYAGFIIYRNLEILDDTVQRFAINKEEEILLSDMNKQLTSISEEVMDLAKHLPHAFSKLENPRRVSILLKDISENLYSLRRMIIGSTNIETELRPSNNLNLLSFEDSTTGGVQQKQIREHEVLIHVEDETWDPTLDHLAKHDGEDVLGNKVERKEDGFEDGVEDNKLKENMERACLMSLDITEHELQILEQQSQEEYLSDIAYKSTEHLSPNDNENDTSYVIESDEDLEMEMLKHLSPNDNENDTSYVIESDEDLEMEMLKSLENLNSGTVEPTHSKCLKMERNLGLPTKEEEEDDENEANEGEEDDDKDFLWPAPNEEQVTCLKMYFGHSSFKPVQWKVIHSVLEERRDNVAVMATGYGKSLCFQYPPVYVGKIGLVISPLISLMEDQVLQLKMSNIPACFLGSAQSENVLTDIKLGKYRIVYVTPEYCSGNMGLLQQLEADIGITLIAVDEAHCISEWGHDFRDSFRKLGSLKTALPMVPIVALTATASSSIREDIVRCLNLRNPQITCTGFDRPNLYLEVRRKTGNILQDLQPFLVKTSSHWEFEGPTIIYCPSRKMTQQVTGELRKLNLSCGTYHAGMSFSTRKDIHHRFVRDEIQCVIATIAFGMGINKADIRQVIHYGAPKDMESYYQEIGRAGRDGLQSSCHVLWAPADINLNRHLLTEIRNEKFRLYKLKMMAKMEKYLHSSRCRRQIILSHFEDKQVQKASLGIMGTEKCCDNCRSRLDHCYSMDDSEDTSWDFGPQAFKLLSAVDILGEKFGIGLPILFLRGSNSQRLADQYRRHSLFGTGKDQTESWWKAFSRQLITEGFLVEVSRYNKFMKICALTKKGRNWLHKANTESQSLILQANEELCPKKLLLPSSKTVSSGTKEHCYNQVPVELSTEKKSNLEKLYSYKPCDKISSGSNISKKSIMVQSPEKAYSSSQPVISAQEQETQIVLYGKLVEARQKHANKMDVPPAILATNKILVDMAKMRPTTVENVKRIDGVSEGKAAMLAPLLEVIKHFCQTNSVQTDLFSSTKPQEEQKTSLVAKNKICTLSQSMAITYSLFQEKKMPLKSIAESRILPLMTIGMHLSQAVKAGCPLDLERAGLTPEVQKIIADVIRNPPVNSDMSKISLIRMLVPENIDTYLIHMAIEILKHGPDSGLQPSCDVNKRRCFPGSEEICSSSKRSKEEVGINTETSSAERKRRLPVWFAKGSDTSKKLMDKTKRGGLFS
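WRN at 20 nM final preincubated with compound 15 min at room temperature; reaction started with 100 nM fluorophore/quencher forked duplex oligonucleotide and 2 mM ATP final. Unwinding followed kinetically by red fluorescence (ex 525, em 598 nm).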
FEN1 inhibitor = blocks human flap endonuclease 1; Potency, µM (highest dose often 114 µM), inactives show at the highest dose activity change, negative = inhibition, most hits filed as inhibitors; 390,000 compounds, 0.35% hits; Recombinant FEN1 flap cleavage, fluorescence, 15 min; P39748; AID 588795; also: % is scaled to controls: 0 for no effect and ±100 for the full control effect; nearly all actives have a fitted effect of over 65% in size
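FEN1 at 10 nM, compound pretreatment for 15 min (room temperature), 50 nM final substrate to initiate; endpoint reads at 0 and 15 min; DMSO-only plates used as vehicle background.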
Pol eta inh = blocks human DNA polymerase eta activity | Q9Y253 | recombinant Pol eta, fluorescent DNA replication assay | Potency, µM (doses to about 114 µM), for inactives: at the top dose activity change, negative = inhibition, most hits filed as inhibitors | 390,000 compounds, 1.2% hits | AID 588591; also: % is scaled to controls: 0 for no effect and ±100 for the full control effect
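Fluorescent replication assay: 50 nM final substrate added after a 15 min room-temperature compound preincubation with 10 nM enzyme. Signal taken at 0 min and again at 10 min.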
POLB inh = blocks human DNA polymerase beta activity | P06746 | 340,000 compounds, 1.3% hits | Pol beta primer extension/strand displacement, fluorescence kinetic | Potency, µM (top dose mostly 114 µM), inactives show at the top dose activity change, negative = inhibition, most hits filed as inhibitors; also: % is scaled to controls: 0 for no effect and ±100 for the full control effect
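Homogeneous kinetic assay of primer extension and strand displacement by 10 nM Pol beta, preincubated 15 min at room temperature with compound before 50 nM substrate (final) was added. Read at 0 and 10 min; four-parameter Hill fit.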
POLI inh = blocks human DNA polymerase iota activity | Q9UNA4 | Pol iota fluorescent replication assay, 10 min | Potency, µM (series often up to 115 µM), for the others: top-dose activity, negative = inhibition, actives largely listed as inhibitors | 390,000 compounds, 1% hits | AID 588590
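Pol iota at 10 nM preincubated 15 min with compounds at room temperature; reaction started with fluorescent substrate, 50 nM final. Fluorescence read kinetically at 0 and 10 min; buffer-only wells as negative control.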
Pol kappa inh = blocks human DNA polymerase kappa activity. AID 588579. Potency, µM (top dose mostly 107 µM), without a hit: top-dose activity, negative = inhibition, usual class: inhibitors. 400,000 compounds, 0.53% hits. purified Pol kappa, fluorescent DNA synthesis assay, 10 min; also: % is scaled to controls: 0 for no effect and ±100 for the full control effect
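10 nM Pol kappa preincubated 15 min at room temperature with compounds, then reaction started with substrate at 50 nM final. Fluorescence read kinetically at 0 and 10 min; buffer-only wells served as negative control.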
* hit, by the source's call; ? = inconclusive; / = no result shown; [ ] = another dose, or the depositor's remark. In the library only some 2.4% were active in any assay of this set; here they are far more common. Calls follow the shape of the dose curve; as a rule, active = well fitted curve in the direction sought with a large enough effect; inconclusive = small, poorly fitted or top-dose-only effect, or another doubt; inactive = no such curve, though single readings can be large; an effect the other way counts as inactive or inconclusive. Potency is read from the fitted curve at half-maximal effect.

SMILES | WRN inhibitor | FEN1 inhibitor | Pol eta inh | POLB inh | POLI inh | Pol kappa inh
CCN1C(=O)CC(c2ccccc2)CC1=O | 3% | -1% | 5% | / | 79µM* | 6%
COc1cccc(=O)c2c(C)n(CC(=O)c3ccccc3)c(C)c12 | -13% | -14% | ? | 22µM* | ? | -27%
C=C(C)C1CC[C@]2(CO)CC[C@@]3(C)[C@H](CCC4[C@@]5(C)CCC(O)C(C)(C)C5CC[C@@]43C)C12 (stereo partly specified) | / | / | / | / | / | -11%[60.1 µM]
Cc1ccc(C(=O)N2CCN(c3cccc(Cl)c3)CC2)cc1-n1c(C)nc2cccnc21 | / | -4% | -15% | -1% | 11% | 4%
CCC1=NN2C(=N)/C(=C/c3ccc(OS(=O)(=O)c4ccccc4)cc3)C(=O)N=C2S1 | -28%[57.1 µM] | -13% | 45µM* | ? | 1% | -11%
Cc1nnc(SCC(=O)NC(=O)NCc2ccco2)s1 | -9% | -5% | -1% | -12% | -4% | -8%
CCOC(=O)N1CCc2c(sc3c2c(=O)n(-c2ccc(Cl)cc2)c(=O)n3CC(C)C)C1 | / | -4% | -10% | 24% | 56% | 7%
Cc1ccc(N2C(=O)/C(=C\c3ccco3)SC2=S)cc1 | ? | -1% | ? | 45µM* | ? | 79µM*
N#Cc1nc(/C=C/c2ccc(F)cc2)oc1N1CCN(c2ccccc2)CC1 | / | -10% | -19% | 16% | -29% | -10%
O=C(NCCc1ccc(F)cc1)C(=O)NCC(c1ccc2c(c1)OCO2)N1CCOCC1 (stereo unspecified) | / | 4% | -1% | 30% | ? | -3%[60.1 µM]
CCOc1ccc2nc(SCC(=O)NCc3ccc(OC)c(OC)c3)[nH]c2c1 | 8% | 8% | -19% | 33% | -3% | -5%
O=c1c2c([N+](=O)[O-])cc([N+](=O)[O-])cc2sn1Cc1ccccc1 | 20µM* | ? | -19% | 21% | 59% | 7%
CC1(C(=O)NCc2ccc(F)cc2)Oc2ccccc2NC1=O (stereo unspecified) | -29% | 0% | 5% | -24% | 2% | -8%
O=C1C=C(O)c2c(O)cccc2C1=O | / | / | / | 16µM* | / | /
COC(=O)c1cccc(NC(=O)N(C)CCc2c(C)nn(C)c2C)c1 | / | 1% | -14% | 1% | 37% | -3%[60.1 µM]
Cc1ccc(S(=O)(=O)Cc2ccc(C(=O)NCc3ccc4c(c3)OCO4)o2)cc1 | -11% | -18% | -16% | 5.6µM* | ? | ?
CCCCC1=CC2=CC(=O)C(C)(OC(=O)c3cnc4ccccc4n3)C(=O)C2=CO1 (stereo unspecified) | / | / | / | 50µM* | / | /
Cc1sc2nc(SCC(=O)Nc3ccc(S(N)(=O)=O)cc3)[nH]c(=O)c2c1C | 2%[11.6 µM] | -14% | ? | 25µM* | ? | -16%
CCOC(=O)C1OC1C(=O)NC(CC(C)C)C(=O)NCCC(C)C (stereo unspecified) | / | / | / | / | / | 3%[19.4 µM]
COc1ccc(OC)c(/C=C/c2ccc3ccccc3[n+]2C)c1 | / | 45µM* | / | / | 26% | -11%
COc1ccc(/C=C2\SC(N)=NC2=O)cc1 | -14% | -3% | -14% | 0% | 99% | -14%
O=C(N/N=C/C=C/c1ccccc1)c1ccccn1 | -10% | 13% | -9% | 2% | 12% | -6%
O=C1C(=Cc2ccc(Br)o2)C(=O)c2ccccc21 | 8.9µM* | 14µM* | 0.79µM* | 1.4µM* | 1.1µM* | ?
C[n+]1ccc(/C=C/c2ccc([N+](C)(C)C)cc2)c2ccccc21 | / | 22µM* | / | / | ? | ?

Screens (PubChem)
